Read-out in test [1]: Urokinase-type plasminogen activator receptor (uPAR), PLAUR (gene 5329)
Description: BSK_4H_uPAR: BioMAP Diversity Plus: 4H Assay for Urokinase-type plasminogen activator receptor (uPAR) Biomarker Activity (AID 2283030). The note with it: primary human endothelial cells (HUVEC); actives raise or lower the signal. The method in brief: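 Chemicals are dosed onto human vascular endothelial primary cells (umbilical vein). After 24 h, uPAR is read by ELISA. Gain or loss of signal is fitted relative to DMSO.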

Read-out in test [2]: Vascular endothelial growth factor receptor 2 (Homo sapiens) (UniProt P35968)
Description: BSK_4H_VEGFRII: BioMAP Diversity Plus: 4H Assay for Vascular endothelial growth factor receptor 2 (VEGFR2) Biomarker Activity (AID 2283031). The settings on record: primary human endothelial cells (HUVEC); actives raise or lower the signal. Put shortly:
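VEGFRII levels on human vascular endothelial primary cells were determined by ELISA at 24 hours post-dosing, with gain- or loss-of-signal fitted against DMSO controls.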

Read-out in test [3]: Human Leukocyte Antigen - DR isotype (HLADR), HLA-DRA (gene 3122)
The test can be described thus: BSK_BE3C_HLADR: BioMAP Diversity Plus: BE3C Assay for Human Leukocyte Antigen - DR isotype (HLADR) Biomarker Activity (AID 2283032). The note with it: primary human bronchial epithelial cells; actives raise or lower the signal. The method in brief: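 Chemicals are dosed onto BE3C bronchial epithelial cultures of human origin and left 24 h. HLA-DR is then measured by ELISA, and the endpoint is fitted in both directions using DMSO as the activity baseline.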

Read-out in test [4]: Vascular cell adhesion molecule 1 (VCAM1), VCAM1 (gene 7412)
Description: BSK_4H_VCAM1: BioMAP Diversity Plus: 4H Assay for Vascular cell adhesion molecule 1 (VCAM1) Biomarker Activity (AID 2283033).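 As to outcome: cell-surface VCAM-1 protein measured by ELISA.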 The settings on record: primary human endothelial cells (HUVEC); actives raise or lower the signal. Put shortly:
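Chemicals are added to primary human umbilical vein endothelial cells. After 24 h, VCAM-1 levels are measured by ELISA. Values come from bidirectional fitting referenced to DMSO.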

Read-out in test [5]: Interferon-gamma inducible Protein 10 (IP10), CXCL10 (gene 3627)
Description: BSK_BE3C_IP10: BioMAP Diversity Plus: BE3C Assay for Interferon-gamma inducible Protein 10 (IP10) Biomarker Activity (AID 2283034). The note with it: primary human bronchial epithelial cells; actives raise or lower the signal. Put shortly:
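IP-10 quantified by ELISA serves as the endpoint. Cells: primary human bronchial epithelium, read 24 h after compound addition. Activity is derived by bidirectional fitting with DMSO as negative control.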

Read-out in test [6]: Monokine induced gamma interferon (MIG), CXCL9 (gene 4283)
The test can be described thus: BSK_BE3C_MIG: BioMAP Diversity Plus: BE3C Assay for Monokine induced gamma interferon (MIG) Biomarker Activity (AID 2283035).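 As to outcome: MIG protein measured by ELISA in BE3C cultures after 24 h of dosing.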 The note with it: primary human bronchial epithelial cells; actives raise or lower the signal. The method in brief: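 hu bronchial epithelial 1° cells, 24 h cpd; MIG by ELISA; bidirectional fit, DMSO = baseline.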

Read-out in test [7]: Transforming growth factor beta 1 (TGFb1), TGFB1 (gene 7040)
The test can be described thus: BSK_BE3C_TGFb1: BioMAP Diversity Plus: BE3C Assay for Transforming growth factor beta 1 (TGFb1) Biomarker Activity (AID 2283036;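 as to outcome: TGF-b1 protein level measured by ELISA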). The note with it: primary human bronchial epithelial cells; actives raise or lower the signal. Put shortly: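 Bronchial epithelial primary cells are treated with test chemical, then TGF-b1 is quantified by ELISA after 24 hours. Values derive from bidirectional fitting against DMSO, with cytotoxicity checked by SRB staining in parallel cultures.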

Read-out in test [8]: urokinase plasminogen activator (uPA), PLAU (gene 5328)
The test can be described thus: BSK_BE3C_uPA: BioMAP Diversity Plus: BE3C Assay for urokinase plasminogen activator (uPA) Biomarker Activity (AID 2283038).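 As to outcome: uPA protein level quantified by ELISA in cell cultures; uPA read one day after compound addition.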 The note with it: primary human bronchial epithelial cells; actives raise or lower the signal. The method in brief:
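Measured by ELISA: uPA from human primary bronchial epithelial cells 24 h after chemical treatment. Values derive from bidirectional curve fitting with DMSO serving as negative control. Total protein by SRB staining in parallel wells flagged overt cytotoxicity.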

Read-out in test [9]: Urokinase-type plasminogen activator receptor (uPAR), PLAUR (gene 5329)
The test can be described thus: BSK_BE3C_uPAR: BioMAP Diversity Plus: BE3C Assay for Urokinase-type plasminogen activator receptor (uPAR) Biomarker Activity (AID 2283039).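 Also: uPAR protein level measured by ELISA on the cells; cells exposed to compound for one day before measurement.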 The note with it: primary human bronchial epithelial cells; actives raise or lower the signal. Put shortly: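 Steps: dose human primary bronchial epithelial cells, incubate 24 h, measure uPAR by ELISA, then fit gain- or loss-of-signal response bidirectionally relative to DMSO.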

Read-out in test [10]: Interleukin-6 (IL6), IL6 (gene 3569)
Description: BSK_CASM3C_IL6: BioMAP Diversity Plus: CASM3C Assay for Interleukin-6 (IL6) Biomarker Activity for (AID 2283040). The settings on record: primary human coronary artery smooth muscle cells; actives raise or lower the signal.

Read-out in test [11]: Tissue plasminogen activator (tPA), PLAT (gene 5327)
The test can be described thus: BSK_BE3C_tPA: BioMAP Diversity Plus: BE3C Assay for Tissue plasminogen activator (tPA) Biomarker Activity (AID 2283041).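 As to outcome: tPA level quantified by ELISA one day after compound addition.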 The note with it: primary human bronchial epithelial cells; actives raise or lower the signal. The method in brief:
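Gain- or loss-of-signal in tPA, measured by ELISA, derived by bidirectional fitting against DMSO. Cells: human primary bronchial epithelial; read at 24 h after chemical dosing.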

Read-out in test [12]: Interleukin-8 (IL8), CXCL8 (gene 3576)
Description: BSK_CASM3C_IL8: BioMAP Diversity Plus: CASM3C Assay for Interleukin-8 (IL8) Biomarker Activity (AID 2283042).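 Also: IL-8 protein level quantified by ELISA.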 The note with it: primary human coronary artery smooth muscle cells; actives raise or lower the signal.

Read-out in test [13]: Human Leukocyte Antigen - DR isotype (HLADR), HLA-DRA (gene 3122)
Description: BSK_CASM3C_HLADR: BioMAP Diversity Plus: CASM3C Assay for Human Leukocyte Antigen - DR isotype (HLADR) Biomarker Activity (AID 2283043).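 Also: cell-surface HLA-DR protein level quantified by ELISA.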 The settings on record: primary human coronary artery smooth muscle cells; actives raise or lower the signal.

Read-out in test [14]: Macrophage colony-stimulating factor (MCSF), CSF1 (gene 1435)
The test can be described thus: BSK_CASM3C_MCSF: BioMAP Diversity Plus: CASM3C Assay for Macrophage colony-stimulating factor (MCSF) Biomarker Activity (AID 2283044).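 Also: M-CSF protein amount quantified by ELISA after 24 h exposure.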 The settings on record: primary human coronary artery smooth muscle cells; actives raise or lower the signal.

Read-out in test [15]: Low-density lipoprotein receptor (LDLR), LDLR (gene 3949)
Description: BSK_CASM3C_LDLR: BioMAP Diversity Plus: CASM3C Assay for Low-density lipoprotein receptor (LDLR) Biomarker Activity (AID 2283045).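 Also: LDLR protein level on the cell surface quantified by ELISA.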 The settings on record: primary human coronary artery smooth muscle cells; actives raise or lower the signal.

Read-out in test [16]: Monocyte Chemoattractant Protein-1 (MCP1), CCL2 (gene 6347)
Description: BSK_CASM3C_MCP1: BioMAP Diversity Plus: CASM3C Assay for Monocyte Chemoattractant Protein-1 (MCP1) Biomarker Activity (AID 2283046).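 Also: MCP-1 level quantified by ELISA 24 h after dosing.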 The settings on record: primary human coronary artery smooth muscle cells; actives raise or lower the signal.

Test [17] in a line: BSK_CASM3C_Proliferation: Cell Proliferation Assessment in the BioMAP Diversity Plus: CASM3C Assay (AID 2283047).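 Also: sulforhodamine B total protein stain as relative cell number at 560 nm; sub-confluent cells exposed 48 h before staining; fitted both ways against DMSO so gain or loss of cell number.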 The settings on record: primary human coronary artery smooth muscle cells.
Read-out in test [18]: Monokine induced gamma interferon (MIG), CXCL9 (gene 4283)
The test can be described thus: BSK_CASM3C_MIG: BioMAP Diversity Plus: CASM3C Assay for Monokine induced gamma interferon (MIG) Biomarker Activity (AID 2283048).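 Also: MIG protein level measured by ELISA.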 The note with it: primary human coronary artery smooth muscle cells; actives raise or lower the signal.

Read-out in test [19]: serum amyloid A (SAA), SAA1 (gene 6288)
Description: BSK_CASM3C_SAA: BioMAP Diversity Plus: CASM3C Assay for serum amyloid A (SAA) Biomarker Activity (AID 2283049).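 Also: SAA protein level quantified by ELISA.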 The note with it: primary human coronary artery smooth muscle cells; actives raise or lower the signal.

Read-out in test [20]: Plasminogen activator inhibitor-1 (PAI1), SERPINE1 (gene 5054)
The test can be described thus: BSK_BE3C_PAI1: BioMAP Diversity Plus: BE3C Assay for Plasminogen activator inhibitor-1 (PAI1) Biomarker Activity (AID 2283037). The settings on record: primary human bronchial epithelial cells; actives raise or lower the signal. The method in brief: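 Values derive from bidirectional fitting against DMSO baseline of PAI-1 levels, measured by ELISA in human bronchial epithelial cells 24 h after compound addition.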

A structure can be active in one record and inactive in another. Active and inactive are the calls of the source. The calls were made as follows: active = hit-call score of the fitted dose curve at least 0.9, where 1 is the maximum; inactive = score below 0.9.

Results on five molecules are retold here after PubChem BioAssay (EPA / NIEHS).

For the molecule `C#C[C@]1(O)CC[C@H]2[C@@H]3CCc4cc(O)ccc4[C@H]3CC[C@@]21C`, the AC50 in test [1] is 3.93 µM (active); in test [15] it was 29.2 µM (active); in test [16], 2.14 µM (active); in test [17], 7.37 µM (active); in test [19], 0.935 µM (active). Also, the outcome in test [2], in test [3], in test [4], in test [5], in test [6] and in [7] was inactive. Also, the result in test [8], in test [9], in [10], in test [11], in test [12] and in test [13] was inactive. For the same molecule, the result in test [14] and in test [18] was inactive.

As to `CC(C)Cc1ccc(C(C)C(=O)O)cc1` (configuration not stated), the result in test [1], in test [2], in test [3], in [4], in test [5] and in test [6] was inactive. Also, the result in test [7], in test [20], in test [8], in [9], in test [11] and in test [12] was inactive. Besides, the outcome in test [13], in test [14], in test [15], in [16], in test [18] and in [19] was inactive. Further, the AC50 was 5.55 µM (active) in test [10] and 0.2 µM (active) in test [17].

For the molecule `CC(C)(CO)CO`, the outcome in [1], in [2], in test [3], in test [4], in test [5] and in [6] was inactive. Moreover, the outcome in test [8], in [9], in [10], in [11], in test [12] and in test [13] was inactive. Further, the result in [14], in test [15], in test [16], in test [17], in test [18] and in test [19] was inactive. Also, the figures for the half-maximal activity concentration (AC50) in [5] and in [6] were 5.62 µM (active) and 8.35 µM (active), respectively.

As to `CCCCCCCC1CCCC1=O` (configuration not stated), the concentration at half-maximal activity (AC50) in test [1] was 30.7 µM (active); in test [3], 30.7 µM (active); in [4] it was 31.5 µM (active); in test [5], 33.5 µM (active); in test [7], 36.6 µM (active); in [8] it was 32.4 µM (active). Besides, the AC50 in test [10] was 31 µM (active); in test [11], 33.4 µM (active); in test [13] it was 35.2 µM (active); in [14], 31.9 µM (active); in [15], 30.5 µM (active); in [16] it was 34.3 µM (active). Besides, the AC50 in [17] is 31.2 µM (active); in test [18], 31.8 µM (active); in [19], 36.2 µM (active). Moreover, the result in test [2], in [6], in test [9] and in test [12] was inactive.

On to `CC=CC(=O)C1=C(C)C=CCC1(C)C`, for which the outcome in test [1], in test [2], in test [3], in test [4], in [5] and in test [6] was inactive. The outcome in test [7], in [8], in test [9], in [10], in test [11] and in [12] was inactive. The result in [13], in test [14], in test [15], in test [16], in test [17] and in test [18] was inactive. Besides, the outcome in test [19] was inactive.
